Source: PubChem (National Center for Advancing Translational Sciences (NCATS))
G9a block: blocks human histone lysine methyltransferase G9a; G9a H3K9 monomethylation, AlphaScreen, 2 h; Potency, µM (series often up to 102 µM), usual class: inhibitors; AID 504332; 350,000 tested, 8.8% active; Q96KQ7; also: nearly all actives have a fitted effect of over 75% in size
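Chemiluminescent proximity detection of H3K9 monomethylation, read after 10 min bead incubation in the dark. Reaction: 20 nM G9a, 500 nM biotin-H3K9 peptide, 20 uM SAM cofactor, 2 h, room temperature, following 15 min enzyme-compound preincubation.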
JMJD2A Tudor inh: inhibitors of human JMJD2A Tudor domain; 390,000 tested, 4.4% active; Potency, µM (top dose mostly 114 µM), hits mostly inhibitors; AlphaScreen JMJD2A-Tudor / H3K4me3 peptide binding; AID 504339; also: nearly all actives have a fitted effect of over 50% in size
Sfp PPTase inh: blocks B. subtilis Sfp PPTase activity; Q9F4F7; Biochemical Sfp PPTase activity, qHTS; Potency, µM, usual class: inhibitors; 310,000 tested, 3.5% active; AID 1490;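 also: the enzyme is Sfp with the accession as filed and its product quenches rhodamine fluorescence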
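Fluorescence-quenching assay with 15 nM Sfp, 5 uM rhodamine-CoA and 12.5 uM BHQ-2-labelled ybbR peptide in pH 7.6 Hepes/MgCl2 buffer. Enzyme was pre-incubated with compound for 15 min at room temperature. Rate was taken from the 30-min fluorescence change (525/598 nm).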
L3MBTL1 block: L3MBTL1 (human) inhibition; AlphaScreen L3MBTL1–H3K9me1 peptide binding; Potency, µM (titrated, usually from 57.1 µM), most hits filed as inhibitors; 230,000 tested, 0.66% active; also: nearly all actives have a fitted effect of over 60% in size
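AlphaScreen proximity signal between nickel-chelate acceptor and streptavidin donor beads (final 10 ug/mL) reports binding of 50 nM L3MBTL1 to 75 nM biotin-H3 K9me1 peptide; complex incubated with compounds 30 min at room temperature; cefsulodin titration as control.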
HP1b binding inh: HP1-beta chromodomain-methylated histone interaction inhibition | AID 540317 | P83916 | Potency, µM (series often up to 114 µM), hits mostly inhibitors | 390,000 tested, 0.56% active | AlphaScreen HP1-beta / biotin-H3K9me3 peptide binding; also: nearly all actives have a fitted effect of over 70% in size
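HP1-beta protein (50 nM final) preincubated 30 min at room temperature with biotinylated H3(1-18)K9me3 peptide (50 nM) in PBS pH 7.4, 0.01% Tween-20, then compound added for 30 min. AlphaScreen streptavidin donor/nickel chelate acceptor beads (10 ug/mL final), 30 min dark, luminescence read.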
BAZ2B inh: inhibitors of human BAZ2B bromodomain | Potency, µM (highest dose often 114 µM), actives largely listed as inhibitors | AlphaScreen BAZ2B-H3K14Ac peptide displacement | 360,000 tested, 4.4% active | Q9UIF8; also: nearly all actives have a fitted effect of over 60% in size
Target sequence (Q9UIF8 whole entry, looked up): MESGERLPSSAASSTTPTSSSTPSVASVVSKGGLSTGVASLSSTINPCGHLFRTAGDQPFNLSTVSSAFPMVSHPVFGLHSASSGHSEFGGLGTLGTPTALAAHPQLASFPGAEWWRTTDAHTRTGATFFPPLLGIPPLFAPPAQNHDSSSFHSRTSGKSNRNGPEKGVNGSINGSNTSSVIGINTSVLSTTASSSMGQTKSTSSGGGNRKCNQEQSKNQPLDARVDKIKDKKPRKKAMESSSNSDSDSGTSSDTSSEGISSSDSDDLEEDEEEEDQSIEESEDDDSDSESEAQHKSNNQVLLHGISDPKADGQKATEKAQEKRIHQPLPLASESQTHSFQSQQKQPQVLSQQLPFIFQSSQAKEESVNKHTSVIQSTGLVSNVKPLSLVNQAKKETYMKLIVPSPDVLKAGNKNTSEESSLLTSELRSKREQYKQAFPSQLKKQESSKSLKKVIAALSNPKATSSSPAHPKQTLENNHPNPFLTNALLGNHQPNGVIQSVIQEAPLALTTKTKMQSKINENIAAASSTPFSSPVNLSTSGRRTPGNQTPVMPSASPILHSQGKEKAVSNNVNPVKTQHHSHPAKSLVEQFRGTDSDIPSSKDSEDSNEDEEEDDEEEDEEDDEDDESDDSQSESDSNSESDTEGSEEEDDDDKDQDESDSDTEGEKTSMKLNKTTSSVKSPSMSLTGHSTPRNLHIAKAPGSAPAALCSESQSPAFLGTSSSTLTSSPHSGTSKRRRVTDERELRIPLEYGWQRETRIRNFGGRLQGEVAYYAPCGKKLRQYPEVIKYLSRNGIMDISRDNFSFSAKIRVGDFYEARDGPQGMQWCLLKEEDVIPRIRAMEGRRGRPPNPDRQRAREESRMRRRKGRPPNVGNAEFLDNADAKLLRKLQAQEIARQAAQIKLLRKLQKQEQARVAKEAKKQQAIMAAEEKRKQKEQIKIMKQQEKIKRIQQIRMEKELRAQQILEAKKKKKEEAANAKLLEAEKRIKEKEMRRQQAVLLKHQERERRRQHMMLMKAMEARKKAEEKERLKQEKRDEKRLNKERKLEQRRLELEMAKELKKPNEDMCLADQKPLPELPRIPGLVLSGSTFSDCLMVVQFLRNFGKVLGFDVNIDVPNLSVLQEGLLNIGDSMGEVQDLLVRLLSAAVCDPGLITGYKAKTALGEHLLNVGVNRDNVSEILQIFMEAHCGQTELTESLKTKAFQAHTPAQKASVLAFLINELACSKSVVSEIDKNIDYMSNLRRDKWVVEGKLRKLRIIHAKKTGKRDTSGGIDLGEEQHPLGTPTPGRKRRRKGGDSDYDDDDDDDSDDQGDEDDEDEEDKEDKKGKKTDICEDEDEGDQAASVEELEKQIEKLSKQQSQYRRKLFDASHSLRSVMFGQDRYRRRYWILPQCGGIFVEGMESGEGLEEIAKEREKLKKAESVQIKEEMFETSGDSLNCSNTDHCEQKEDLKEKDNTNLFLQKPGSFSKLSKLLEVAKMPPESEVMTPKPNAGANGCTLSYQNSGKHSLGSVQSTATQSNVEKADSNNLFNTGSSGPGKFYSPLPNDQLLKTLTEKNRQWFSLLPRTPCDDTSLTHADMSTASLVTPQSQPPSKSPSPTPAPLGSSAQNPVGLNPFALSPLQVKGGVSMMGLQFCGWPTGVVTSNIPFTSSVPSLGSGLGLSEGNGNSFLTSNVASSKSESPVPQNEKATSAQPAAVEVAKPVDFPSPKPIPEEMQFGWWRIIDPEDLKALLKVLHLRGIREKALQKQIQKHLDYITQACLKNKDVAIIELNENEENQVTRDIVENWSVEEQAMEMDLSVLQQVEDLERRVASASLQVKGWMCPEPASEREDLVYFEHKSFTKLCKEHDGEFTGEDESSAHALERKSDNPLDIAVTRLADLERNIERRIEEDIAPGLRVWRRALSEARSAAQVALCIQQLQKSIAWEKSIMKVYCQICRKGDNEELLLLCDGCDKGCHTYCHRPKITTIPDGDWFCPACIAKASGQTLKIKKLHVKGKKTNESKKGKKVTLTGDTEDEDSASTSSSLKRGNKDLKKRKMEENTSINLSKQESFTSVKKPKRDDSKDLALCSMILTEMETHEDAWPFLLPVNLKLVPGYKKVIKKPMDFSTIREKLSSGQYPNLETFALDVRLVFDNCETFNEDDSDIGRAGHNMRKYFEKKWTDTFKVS
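Inhibition is scored as reduced AlphaScreen emission. The BAZ2B/b-H3(5-23)K14Ac complex (50 nM each) in PBS pH 7.4, 0.01% Tween-20 meets compound (up to 110 uM) for 30 min at RT before bead addition.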
Numbers stand for hits; [ ] = remark or other dose. Hits are enriched below; roughly 12% of the tested compounds scored in any of these assays. Calls follow the shape of the dose curve; as a rule, active = well fitted curve in the direction sought with a large enough effect; inconclusive = small, poorly fitted or top-dose-only effect, or another doubt; inactive = no such curve, though single readings can be large; an effect the other way counts as inactive or inconclusive.

How did Cn1c(=O)n(C)c2cc(CNCc3ccccc3Cl)ccc21 do in these assays?
G9a block: inactive; JMJD2A Tudor inh: inactive; HP1b binding inh: inactive; BAZ2B inh: inactive

Results for Cc1ccc(-c2ccc(=O)n(CCC(=O)NCCc3ccccc3)n2)cc1 ?
G9a block: inactive; JMJD2A Tudor inh: inactive; HP1b binding inh: inactive; BAZ2B inh: inactive

What do the screens show for `Cc1nc(NC(=O)c2ccccc2)sc1-c1csc(N)n1`?
G9a block: 8.9µM; JMJD2A Tudor inh: inconclusive; Sfp PPTase inh: inactive; L3MBTL1 block: inactive; HP1b binding inh: inactive; BAZ2B inh: inconclusive

Results for Cc1ccc(S(=O)(=O)NN=C2C3CC4CC(C3)CC2C4)cc1[N+](=O)[O-] ?
G9a block: 22.4µM; JMJD2A Tudor inh: inactive; Sfp PPTase inh: inactive; L3MBTL1 block: inactive; HP1b binding inh: inactive; BAZ2B inh: inactive

Results for CCCCCOC(=O)CCN1C(=O)/C(=C2\SC(=S)N(CCC(=O)OCCCCC)C2=O)SC1=S ?
JMJD2A Tudor inh: inactive; Sfp PPTase inh: inconclusive; L3MBTL1 block: inactive; HP1b binding inh: inactive; BAZ2B inh: inconclusive

Results for CCN1/C(=C\C=C(C(C)=O)C(C)=O)Sc2ccccc21 ?
G9a block: 50µM; JMJD2A Tudor inh: inactive; Sfp PPTase inh: inactive; HP1b binding inh: inactive; BAZ2B inh: inconclusive

Results for CC(C)CCSc1nc(N2CCOCC2)c2c(c1C#N)CC(C)(C)OC2 ?
G9a block: inactive; JMJD2A Tudor inh: inactive; Sfp PPTase inh: inconclusive; L3MBTL1 block: inactive; HP1b binding inh: inactive; BAZ2B inh: inactive

Results for COc1ccc(/C=N/Nc2nnc(C)n2N)cc1OC ?
G9a block: inactive; JMJD2A Tudor inh: inactive; Sfp PPTase inh: inactive; HP1b binding inh: inactive; BAZ2B inh: inactive

What do the screens show for `Cc1nn(C)cc1C(=O)Nc1ccc2c(c1)OCCO2`?
G9a block: 32µM; JMJD2A Tudor inh: inactive; Sfp PPTase inh: 50µM; HP1b binding inh: inactive; BAZ2B inh: inactive

Results for CCOc1cc(/C=C2/C(=O)ON=C2C)cc(Br)c1O ?
G9a block: 45µM; JMJD2A Tudor inh: inactive; Sfp PPTase inh: inactive; HP1b binding inh: inactive; BAZ2B inh: 16µM

Results for CCOC(=O)c1cc(-c2ccccc2)n(-c2cccc(C(=O)N(CC)c3ccccc3)c2)c1C ?
G9a block: inconclusive; JMJD2A Tudor inh: inconclusive; HP1b binding inh: inactive; BAZ2B inh: 10µM

How did COc1ccc(NC(=O)N(C2CCCCC2)C(C)c2cccnc2)c(OC)c1 (stereo unspecified) do in these assays?
G9a block: inactive; JMJD2A Tudor inh: inactive; Sfp PPTase inh: inactive; L3MBTL1 block: inactive; HP1b binding inh: inactive; BAZ2B inh: inactive

Results for C/C=C/C=C/C(=O)[C@@H]1[C@@H]([C@]2(C)OC(=O)C(C)=C2O)[C@H]2/C(=C(O)/C=C/C=C/C)C(=O)[C@]1(C)C(=O)C2(C)O (stereo partly specified) ?
G9a block: inconclusive; JMJD2A Tudor inh: 45µM; Sfp PPTase inh: 50µM; HP1b binding inh: inactive; BAZ2B inh: 79µM

How did Cc1ccc2nc(NC(=S)NC(=O)c3ccc(OC(C)C)cc3)sc2c1 do in these assays?
JMJD2A Tudor inh: inactive; Sfp PPTase inh: inactive; L3MBTL1 block: inactive; HP1b binding inh: inactive; BAZ2B inh: 56µM

Results for Cc1ccc(CN2C(=O)N(c3ccc(F)cc3)C(=O)C2CC(=O)Nc2ccc(Cl)cc2)cc1 (stereo unspecified) ?
G9a block: inactive; JMJD2A Tudor inh: inactive; HP1b binding inh: inactive; BAZ2B inh: inactive

How did CCOC(=O)COc1ccccc1C1C(C(=O)OC)=C(C)NC2=C1C(=O)c1ccccc12 (stereo unspecified) do in these assays?
G9a block: 13µM; JMJD2A Tudor inh: 40µM; HP1b binding inh: inconclusive; BAZ2B inh: 40µM

How did O=C(Nc1ccccc1)/C(=C\c1ccccc1)NC(=O)c1ccco1 do in these assays?
JMJD2A Tudor inh: inactive; Sfp PPTase inh: inactive; HP1b binding inh: inactive; BAZ2B inh: inactive

How did N#CC(C#N)=C1C=CC=CN1/C(=C\c1ccco1)C(=O)c1ccccc1 do in these assays?
G9a block: 18µM; JMJD2A Tudor inh: inactive; Sfp PPTase inh: 16µM; L3MBTL1 block: inconclusive; HP1b binding inh: inactive; BAZ2B inh: inactive

How did COc1ccc(C=O)cc1COc1ccc2c(c1)OCO2 do in these assays?
G9a block: inactive[0.501 µM]; JMJD2A Tudor inh: 7.1µM; L3MBTL1 block: inactive; HP1b binding inh: inactive; BAZ2B inh: inconclusive

Results for O=C(O)c1ncc(-c2ccccc2)cn1 ?
G9a block: 8.9µM; JMJD2A Tudor inh: 10µM; Sfp PPTase inh: inconclusive; L3MBTL1 block: inactive; HP1b binding inh: inconclusive

How did CN(c1ccc(OCC(=O)OCC(=O)Nc2ccc([N+](=O)[O-])cc2)cc1)S(=O)(=O)c1cccs1 do in these assays?
JMJD2A Tudor inh: inactive; HP1b binding inh: inactive

Results for COc1cc2cc(NC(C)=O)cc(NCc3ccccc3)c2cc1OC ?
G9a block: inconclusive; JMJD2A Tudor inh: inconclusive; Sfp PPTase inh: inactive; L3MBTL1 block: inactive; HP1b binding inh: inactive; BAZ2B inh: 44.7µM

How did CCOCCCNC(=S)Nc1ccc(S(N)(=O)=O)cc1 do in these assays?
G9a block: 28µM; JMJD2A Tudor inh: inactive; Sfp PPTase inh: inactive; L3MBTL1 block: inactive; HP1b binding inh: inactive; BAZ2B inh: inactive

What do the screens show for `CSc1nc2c(c(=O)[nH]1)CCCC2`?
G9a block: inactive[12.7 µM]; JMJD2A Tudor inh: inactive; Sfp PPTase inh: inactive; HP1b binding inh: inactive; BAZ2B inh: inactive

Results for CCOC(=O)C1=C(CS(=O)(=O)c2ccc(F)cc2)NC(=O)NC1c1ccc(OCC)c(OC)c1 (stereo unspecified) ?
G9a block: inactive; JMJD2A Tudor inh: inactive; HP1b binding inh: inactive; BAZ2B inh: inactive

How did Cc1cc(C)n(CC(O)Cn2c3ccccc3c3ccccc32)n1 (stereo unspecified) do in these assays?
G9a block: inactive[12.7 µM]; JMJD2A Tudor inh: inactive; Sfp PPTase inh: 50.1µM; HP1b binding inh: inactive; BAZ2B inh: inactive

What do the screens show for `COc1ccccc1N1C(=O)c2ccc(C(=O)Nc3nccs3)cc2C1=O`?
G9a block: inactive; JMJD2A Tudor inh: inconclusive; Sfp PPTase inh: inactive; L3MBTL1 block: inactive; HP1b binding inh: inactive; BAZ2B inh: inactive

What do the screens show for `C=CCOc1cccc(C2C(C(=O)c3ccc(C)o3)=C(O)C(=O)N2c2nccs2)c1` (stereo unspecified)?
G9a block: 32µM; JMJD2A Tudor inh: inconclusive; Sfp PPTase inh: inconclusive; L3MBTL1 block: inactive; HP1b binding inh: inactive; BAZ2B inh: inconclusive

What do the screens show for `CCOc1ccc(N2C(=O)c3cccnc3C2Nc2ccc(C)cc2)cc1` (stereo unspecified)?
G9a block: inconclusive; JMJD2A Tudor inh: inactive; Sfp PPTase inh: inactive; L3MBTL1 block: inactive; HP1b binding inh: inactive; BAZ2B inh: inactive

How did Cc1cccc(/N=C/c2sc3ccccc3c2O)n1 do in these assays?
G9a block: 31.6µM; JMJD2A Tudor inh: inconclusive; Sfp PPTase inh: inactive; L3MBTL1 block: inactive; HP1b binding inh: inconclusive; BAZ2B inh: inconclusive

What do the screens show for `CCC(Oc1ccccc1OC)C(=O)Nc1ccc2c(c1)OCCO2` (stereo unspecified)?
G9a block: inactive; JMJD2A Tudor inh: inactive; Sfp PPTase inh: inactive; HP1b binding inh: inactive; BAZ2B inh: inactive
